Where “and” joins values, the source holds several entries; their conditions need not be identical. Equal entries are not always repeated. Compounds without any hit were thinned out: in the full panel of roughly 83,000, 20% have a hit.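 Method: cells in 96-well plates; compound added at one concentration; 48 h incubation; percent growth measured; values under 10 scored active.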 Calls of active or inactive are those of the source.

The experiment relates to HL-60(TB) leukemia. Briefly: NCI-60 one-dose screen, 48 h (100 = growth as untreated, 0 = no growth, -100 = all killed). The conditions noted are these: 10 µM unless noted.
As for `CCOC(=O)Cn1c(O)c(N=Nc2ccc(S(N)(=O)=O)cc2)c2cc(Br)ccc21`, the growth is 96.2% (inactive).
Regarding `CCCC(=O)NC(c1ccc2c(c1)OCO2)c1ccc2cccnc2c1O` (centres undefined), the growth is -47.7% (active).
To `COc1cc(OC)cc(C2=C3CC[C@@H]4[C@H](CC[C@]5(C)C(=O)CC[C@@H]45)C3=CC3C(O)c4cccnc4N4C(=O)COC234)c1` (some centres undefined) belongs 98% (inactive); to `COc1ccc(-c2cnc(-c3ccc(F)cc3)[nH]2)cc1`, 74.9% (inactive); to `CC(C)(C)CC(C)(C)c1ccc(OCCOCCSC(=N)N)cc1`, -51.7% (active).
`C#Cc1cccc(NC(=O)c2ccc(NC(=O)CCl)cc2)c1`: the growth is 11.7% [8.25 µM] (inactive).
As for `Cc1sc2nc(N3CCCCC3)[nH]c(=O)c2c1C`, the growth is 102% (inactive).
For `CCOC(=O)C1CCCN1C(=O)C1(NC(C)=O)CCCC1` (centres undefined), the growth is 98.4% (inactive).
Regarding `CC(=O)N(N=Nc1ccccc1)c1cccc2ccccc12`, the growth is 116% (inactive).
For `O=C(c1ccccc1)c1ccc(-c2ccc(O)cc2)cc1`, the growth is 75.1% (inactive).
Turning to `COC(=O)c1ccccc1Cl`, the growth is 97.3% (inactive).
As for `COc1cc(C(=O)n2nc(N3CCN(C)CC3)c3cc(N)ccc32)cc(OC)c1OC`, the growth was 1.68% (active).
As to `CC(=O)Oc1cc(C(C)C)c(OCCN(C)C)cc1C`, the growth was 131% (inactive).
Take `O=c1c2cccc3c(Nc4ccc(F)cc4)ccc(c32)c2nc3ccccc3n12`: the growth was 124% (inactive).
In the case of `CNc1nnc2n(-c3ccccc3)c(=O)c3cnn(-c4ccccc4)c3n12`, the growth is 70.5% (inactive).
As to `O=c1c2c([nH]c3ccccc13)CCCC2`, the growth is 97.6% (inactive) and 5.42% (active).
To `Cc1cc(S(=O)(=O)/N=C(\N)n2nc(C)c(C)c2C)c(SCc2ccccc2)cc1Cl` belongs 81.9% (inactive); to `Nc1nc(SCC#CCCl)c2[nH]cnc2n1`, 11% (inactive).
Turning to `CC(=O)c1cc2c(N)c(C(=O)Nc3ccccc3)sc2nc1C`, the growth was 55.6% (inactive).
For `COc1ccc(/C=C(\C#N)c2cc(OC)c(OC)c(OC)c2)cc1`, the growth was -31.4% (active).
With `CCn1c2ccccc2c2cc(NC(=O)Nc3ccc([N+](=O)[O-])cc3C)ccc21`, the growth was 18.7% (inactive).
Under `COC(=O)[C@H](Cc1ccccc1)NC(=O)[C@@H](OC)[C@@H]1Cc2cc3cc(OC4CC(OC5CC(O)C(O)C(C)O5)C(O)C(C)O4)c(C)c(O)c3c(O)c2C(=O)[C@H]1OC1CC(OC2CC(OC3CC(C)(O)C(O)C(C)O3)C(O)C(C)O2)C(O)C(C)O1` (some centres undefined) stands -9.07% (active); under `O=C(C(=Cc1ccccc1)C(=O)c1ccccc1)c1ccccc1`, 13% (inactive) and 110% (inactive).
For the compound `O=C(CC(O)c1ccccc1)Nc1ccccn1` (centres undefined), the growth is 97.3% (inactive).
For `COc1ccc(CN2c3ccccc3Sc3ccccc32)cc1F`, the growth is -7.46% (active).
Under `COc1ccc(-c2ccccc2)cc1C(=O)c1ccc(-c2ccccc2)cc1` stands 71.4% (inactive); under `O=C1CC(=NCC(=O)n2c(-c3ccccc3)nc3ccccc32)NN1`, 107% (inactive).
With `Nc1ccn(-c2ccc(Br)cc2)c(=O)n1`, the growth was 125% (inactive).
For the compound `COC1/C=C/OC2(C)Oc3c(C)c(O)c4c(O)c(c(/C=N/Nc5ccc([N+](=O)[O-])cc5[N+](=O)[O-])c(O)c4c3C2=O)NC(=O)C(C)=C/C=C/C(C)C(O)C(C)C(O)C(C)C(OC(C)=O)C1C` (centres undefined), the growth was -1.29% (active).
Turning to `COc1ccc2c(c1)OC1=C(C(=O)OC1)C2c1cc(OC)c2c(c1)OCCO2` (centres undefined), the growth is -29.2% (active).
In the case of `COc1ccc(-c2nsc3c2NC(=O)CC3c2ccc(F)cc2)cc1` (centres undefined), the growth was 7.88% (active).
Take `COc1ccc(-c2nc(Nc3ccc(F)cc3)nc(Nc3ccc4c(c3)nc(C)n4Cc3ccccc3)n2)cc1`: the growth is -11.4% (active).
Turning to `COc1cc2c(cc1OCCCCCn1c3ccccc3c3ccccc31)N=C[C@@H]1CCCN1C2=O`, the growth was -46.7% (active).
Regarding `CC1(/C=N/NC(N)=S)NC(=O)NC1=O` (centres undefined), the growth was 86.8% (inactive).
`O=C(COc1ccc(-c2nc3ccccc3[nH]2)cc1)N=Nc1c(O)[nH]c2ccc(Cl)cc12`: the growth was 39.9% (inactive).
As for `N#CCCN=Nc1c(O)[nH]c2ccc(F)cc12`, the growth was 110% (inactive).
To `Cc1cc(/C=C\c2ccc3ccccc3[n+]2C)c(O)c2ncccc12` belongs -22.4% (active); to `COc1cc(C2CC(C3C(=O)N(C)C(=O)N(C)C3=O)=NN2c2cc(Cl)cc(Cl)c2)cc(OC)c1OC` (centres undefined), 98.6% (inactive); to `COc1ccc(-c2nc3sc4c(c3c(=O)[nH]2)CCCC4)c2ccccc12`, -24.7% (active).

(Values after PubChem BioAssay (NCI).)
